Test results taken from PubChem BioAssay AID2315 (National Center for Advancing Translational Sciences (NCATS), 2010).
In all, about 290,000 compounds went through this assay and about 27,000 (9.3%) were called active. Many of the other results were omitted from the sample, so actives are more common in it than they were. Unmarked numbers belong to inactive results. Rule as the data show it: active = inhibition mostly above about 28% (no sharp cut-off); inactive = mostly below about 43%.

experiment: A qHTS for Small Molecule Inhibitors of Shiga Toxin; settings: Vero cells, Shiga toxin protein synthesis inhibition reporter; at 38.7 µM, stronger effect = higher value; also: 0% is about no effect

| Structure (SMILES) | inhibition |
| --- | --- |
| CC(NC(=O)CSc1nc2c(cc1C#N)CN(C)CC2)c1ccccc1 (stereo not drawn) | -9.63% |
| COc1cc([N+](=O)[O-])cc([N+](=O)[O-])c1NC(=O)N1CCOCC1 | -11.6% |
| O=C1Nc2ccccc2/C1=C/c1ccnc2ccccc12 | 19.4% |
| C/C(=N\NC(=O)Cc1ccccc1[N+](=O)[O-])c1cccnc1 | -10.2% |
| CCCn1nnc2sc3c(c2c1=O)CCC(C)C3 (stereo not drawn) | 90.4% (active) |
| C=CCNc1nc(C)nc(OC)n1 | -12.3% |
| COCCNC(=O)c1ccc(N2CCC3(CC2)OCCO3)c([N+](=O)[O-])c1 | 7.01% |
| CC(=O)Nc1ccc(/C=C/C(=O)c2ccccc2)cc1 | 58.1% (active) |
| CCN(C(=O)Cc1c(C(=O)O)n(CC)c2ccccc12)c1ccccc1C | 1.61% |
| CC(=O)c1sc(N/N=C/c2ccc(C(C)C)cc2)nc1C | 69.3% (active) |
| O=C(Nc1ccccc1N1CCN(C(=O)c2ccccc2)CC1)c1ccc2c(c1)OCO2 | -7.26% |
| COc1ccc(C2CC(c3cccs3)=NN2c2ccccc2)cc1 (stereo not drawn) | 83% (active) |
| CCCCC(=O)Nc1c2c(nn1-c1ccc([N+](=O)[O-])cc1)CS(=O)(=O)C2 | 19.5% |
| C/C(=N\Nc1cccc(C(=O)O)c1)c1ccc2c(c1)Nc1ccccc1S2 | 77.7% (active) |
| COC(=O)c1cc2c(N)c(C(=O)c3ccc(Cl)cc3)sc2nc1C(OC)OC | -1.42% |
| COc1ccc([N+](=O)[O-])cc1N(CC(O)CN(CC(C)C)CC(C)C)S(=O)(=O)c1ccc(C)cc1 (stereo not drawn) | 12.3% |
| O=C(CCN1c2ccccc2Sc2ccccc21)Nc1ccccc1 | -1.29% |
| CN(C)/C=C(/C(=O)c1ccc(Cl)cc1)S(=O)(=O)c1ccccc1 | 64.1% (active) |
| CC(=O)N1c2ccc(S(=O)(=O)N3CCC(C(=O)NCc4ccc(F)cc4)CC3)cc2CC1C (stereo not drawn) | -3.9% |
| CCCCNC(=S)NNC(=O)c1cc(C)on1 | 6.4% |

| Structure (SMILES) | inhibition |
| --- | --- |
| O=C(Cc1c(F)cccc1Cl)Nc1ncc([N+](=O)[O-])s1 | 75.5% (active) |
| O=C(NNS(=O)(=O)c1ccc([N+](=O)[O-])cc1)C1CCCCC1 | -11% |
| Cc1nonc1C(=O)N/N=C/c1ccc(O)cc1 | 72.1% (active) |
| COc1ccc(-c2nc(CCNC(=O)c3ccc(Br)o3)cs2)cc1 | 20.3% (active) |
| Cc1ccc(C23CC4CC(CC(C(=O)NCC(=O)O)(C4)C2)C3)cc1 | -7.52% |
| O=C1/C(=C/c2ccc3c(c2)OCO3)Oc2cc(OCC(=O)N3CC(O)C[C@H]3C(=O)O)ccc21 (stereo partly drawn) | -3% |
| O=C(CN1C(=O)S/C(=C\c2ccccc2Cl)C1=O)NC1C=CS(=O)(=O)C1 (stereo not drawn) | -2.51% |
| COc1cc(NC(=O)c2ccccc2)c(OC)cc1NC(=O)Cc1ccccc1 | -6.61% |
| COc1ccc(C(=O)N2CCCN(C)CC2)c(OC)c1 | -2.8% |
| CCn1c(CC(=O)Nc2ccccc2C)nnc1SCC(=O)NC1=NCCS1 | 2.84% |
| COc1ccc(CNS(=O)(=O)c2cc(-c3cc(C)no3)ccc2C(C)C)cc1 | -15.5% |
| CC(C)c1c(C(=O)N/N=C/c2ccccc2C(=O)O)nnn1-c1nonc1N | 0.546% |
| Cc1cc(=O)oc2c1ccc1ccccc12 | 17.1% |
| Cc1ccc(Cn2c(C)nc3c(c2=O)c2nc4ccccc4nc2n3Cc2ccco2)cc1 | 12.7% |
| O=C(NCc1cccc(C(F)(F)F)c1)c1cccc(S(=O)(=O)N2CCN(Cc3ccccc3)CC2)c1 | -21.6% |
| O=C(Nc1ccc(F)cc1)C(=O)c1cn(CC(=O)N2CCOCC2)c2ccccc12 | 15.3% |
| Cn1c(CCc2ccccc2)nnc1SCC(N)=O | -2.98% |
| CSCCC(NS(=O)(=O)c1ccc(C)cc1)C(=O)NCCc1c[nH]c2ccccc12 (stereo not drawn) | -5.02% |
| COc1ccc(OC)c(NC(=O)Cc2cccs2)c1 | 9.31% |
| Cc1cc(C)nc(N/N=C/c2ccc([N+](=O)[O-])o2)n1 | 12.2% |

| Structure (SMILES) | inhibition |
| --- | --- |
| C=CCc1ccccc1OCC(=O)N/N=C/c1ccccc1OCC | 13.2% |
| COc1cccc(OC)c1C(=O)NC(=S)Nc1ccc(N2CCOCC2)c(Cl)c1 | 44.5% |
| CSc1ncccc1C(=O)NCc1ccccc1Cl | -6.54% |
| CN(CCOc1ccccc1)C(=O)c1cc(COc2c(F)cccc2F)on1 | 28.4% |
| Cc1ccc(-n2c(C)cc(C(=O)CSc3nnc4ccccn34)c2C)cc1 | 48.6% (active) |
| Cn1c(SCC(=O)N2CCCCC2)nc2c(c1=O)SCC2 | -17.3% |
| CC(C)c1ccccc1OCC(O)CN(CC(O)COc1cccc2ccccc12)C(C)C (stereo not drawn) | -14.8% |
| COc1cc(OC)c(C(=O)NC2CC(C)(C)NC(C)(C)C2)cc1OC | -5.21% |
| C=Cc1ccc(C(=O)N2CCCC(CCC(=O)N3CCN(c4ccccn4)CC3)C2)cc1 (stereo not drawn) | 4.52% |
| O=C1CSC(=S)N1c1ccc(O)cc1 | -10.4% |
| C/C(=N\N(C)C)c1ccc(OCCOc2ccc([N+](=O)[O-])cc2)cc1 | 6.72% |
| CCOC(=O)c1cc(S(=O)(=O)NCCc2ccc(OC)c(OC)c2)cn1C | -9.15% |
| NC(=O)c1ccc(Nc2ccc3c(c2)CCC3)c([N+](=O)[O-])c1 | 9.03% |
| O=C(c1cc(-c2ccc(O)cc2)on1)N1CCCc2ccccc21 | 91.2% (active) |
| COc1ccccc1N1CCN(S(=O)(=O)c2ccc(Cl)cc2)CC1 | -2.2% |
| O=C(CCNC(=O)C1CCN(S(=O)(=O)c2ccccc2)CC1)NC1CC1 | -1.38% |
| O=C(/C=C/NCc1ccc(F)cc1)c1ccccc1 | 61.7% (active) |
| CC(=O)c1cc(-c2ccccc2)n(CC(=O)NC2CCCCC2)c1C | 26.5% |
